The list is not random: actives were taken first. Their share in the collection is about 0.81%.
TRPML1 agonist: activates the human TRPML1 channel; Q9GZU1; TRPML1-expressing cells, Ca2+ dye fluorescence, FDSS; activation, % (test concentration not listed); 410,000 compounds, 0.12% hits; in the data active = activation above about 50%; inconclusive = mostly about 30% to 49%; also: 0% is about no effect
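Kinetic FDSS Ca2+ read in Tet-induced TRPML1-DL cells (ABD Ca8 dye plus quencher, 45-90 min RT loading): baseline, then compound, then 110 s agonist window; EC80 agonist 54-4 at 4uM final added afterwards for a 110 s antagonist window.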
TRHR PAM: TRH receptor (human) allosteric enhancement; 360,000 compounds, 0.66% hits; P34981; enhancement, % at 2 µM; TRHR cells, fluo-8 calcium fluorescence, EC20 TRH enhancement; AID 493056; in the data active = enhancement above about 30%; also: 0% is about no effect
Target sequence (P34981 whole entry, looked up): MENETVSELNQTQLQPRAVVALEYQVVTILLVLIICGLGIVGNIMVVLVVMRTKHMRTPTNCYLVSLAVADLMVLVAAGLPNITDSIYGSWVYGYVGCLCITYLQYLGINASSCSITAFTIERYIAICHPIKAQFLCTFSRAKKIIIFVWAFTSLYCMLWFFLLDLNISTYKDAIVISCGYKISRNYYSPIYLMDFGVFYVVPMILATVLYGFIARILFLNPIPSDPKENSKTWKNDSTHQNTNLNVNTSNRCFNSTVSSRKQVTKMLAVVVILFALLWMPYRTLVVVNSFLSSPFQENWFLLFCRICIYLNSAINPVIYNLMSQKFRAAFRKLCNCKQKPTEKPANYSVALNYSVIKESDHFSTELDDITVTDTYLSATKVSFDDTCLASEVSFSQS
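TRHR-expressing cells loaded with fluo-8 calcium dye were read kinetically (ex 480/em 530) during compound addition, then stimulated with an EC20 of TRH (10 nM final). Enhancement of the Gq-mediated intracellular calcium response was scored.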
TRHR agonist: activates the human TRH receptor; P34981; TRHR cells, calcium flux fluo-8, FDSS agonist mode; activation, % at 2 µM; 360,000 compounds, 0.18% hits; AID 493084; in the data active = activation above about 30%; also: 0% is about no effect
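Fluo-8-loaded TRHR cells; 10 s baseline, compound added, kinetic Ca2+ fluorescence read 1/s, agonist mode.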
TRPML1 inh: inhibitors of human TRPML1 channel; Q9GZU1; TRPML1-inducible cells, Ca2+ dye fluorescence, FDSS; stronger effect = lower value; inhibition of EC80 agonist-evoked calcium signal; activity change, negative = inhibition, % (no concentration beside the values); 390,000 compounds, 0.02% hits; AID 624415; in the data active = activity change below about -50%; inconclusive = between about -30% and that limit;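 also: stimulus is agonist 54-4 at its EC80 concentration; % is scaled to controls: 0 for no effect and ±100 for the full control effect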
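TRPML1-DL cells, Tet-induced overnight (~16 h, 37 °C) at 1,500 cells/well, were loaded with Ca8 no-wash dye plus quencher for 45-90 min at room temperature. Compounds were pinned during FDSS kinetic reading; agonist 54-4 at EC80 (4 uM final) then added.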
* marks the source's active call; other numbers are inactive results; ? = inconclusive; / = no result given; ! = a repeat was not active.

SMILES	TRPML1 agonist	TRHR PAM	TRHR agonist	TRPML1 inh
CC1Cc2ccccc2C[N+]1(C)CC(=O)c1cccc([N+](=O)[O-])c1 (stereo not given)	0	/	/	/
COc1ccccc1NC(=S)N(Cc1cccnc1)Cc1ccccc1Cl	2	-1	0	35
Cc1[nH]c2c(Br)cccc2c1[C@H]1[C@@H](CC#N)C1(C)C	1	32*	0	13
N#Cc1cc(Cl)c(N2CCOCC2)cc1C#N	4	-3	1	1
CCN1/C(=C/C=C/c2sc3ccccc3[n+]2CC)Sc2ccccc21	0	4	-1	-4
CCN1CCN(S(=O)(=O)c2ccc(Cl)c(C(=O)Nc3ccccc3N3CCCC3)c2)CC1	1	3	0	-2
Fc1ccc(F)c(Nc2c3c(nc4ccc(Cl)cc24)CCC3)c1	1	43*	-1	30
COc1ccccc1Nc1nc2c(S(=O)(=O)c3ccc(C(C)C)cc3)nnn2c2ccsc12	0	37*	0	26
O=C(COC(=O)CNC(=O)c1cccc([N+](=O)[O-])c1)Nc1ccccc1OC(F)F	1	34*	-1	-19
CC1CCCCN1S(=O)(=O)c1cc2c3c(c1)CC(=O)N3CCC2 (stereo not given)	-1	32*	0	-22
Cc1cc2c(s1)c1cnn(Cc3cccc(Br)c3)c(=O)c1n2C	/	1	-2	/
CC(C)Cn1c(CN2C(=O)c3ccccc3C2=O)nc2ccccc2c1=O	0	30*	0	-7
C=C1C=C(C(F)F)n2ncc(C(=O)NCc3ccc(OC)c(OC)c3)c2N1	-1	/	/	/
COC(=O)CNC(=O)C1CCN(c2nc(C)cc(C)n2)CC1	0	-5	0	12
Nc1nnc(COc2ccc(Br)cc2Br)s1	0	-3	0	5
Cc1nn(-c2ccccc2)c2sc(C(=O)N3CCc4ccccc4C3)cc12	0	32*	0	-3
CCc1ccc(OCC(=O)Nc2ccc3c(c2)c2ccccc2n3CC)c(Br)c1	-1	34*	0	-15
O=C(CCc1nc2ccccc2[nH]c1=O)OCc1ccc(S(=O)(=O)N2CCOCC2)cc1	2	36*	0	-2
O=C1OCC2=C1C(c1ccc(F)cc1)CC(=O)N2c1ccc(F)cc1 (stereo not given)	/	-11	-1	/
O=C(NN1C(=O)C2C3C=CC(C4CC34)C2C1=O)c1ccc(Cl)c(Cl)c1 (stereo not given)	0	30*	1	-8
COc1ccc(-n2nnc3c(SCc4ccccc4)ncnc32)cc1	2	-2	1	26
Cc1c(NS(=O)(=O)c2cccc([N+](=O)[O-])c2)c(=O)n(-c2ccccc2)n1C	-1	3	0	-1
c1ccc2c(c1)sc[n+]2CCC1CCCCC1	0	/	/	/
O=C1C(NS(=O)(=O)c2ccc(Br)cc2)=C(N2CCCCC2)C(=O)c2ccccc21	76*	-3	-1	-19
N#Cc1nc(Nc2cccc(F)c2)nc(NC2CCCC2)n1	/	0	0	/
SMILES	TRPML1 agonist	TRHR PAM	TRHR agonist	TRPML1 inh
COc1ccc(C(=O)C2CCN(CC(=O)Nc3ccc(OC)cc3OC)CC2)cc1	0	1	0	31
Cc1ccccc1N1CC(C(=O)Nc2ccc(S(=O)(=O)N3CCCCC3)cc2)CC1=O (stereo not given)	0	35*	-1	-5
Cc1ccc2c(nc3s/c(=C\c4ccc(-c5ccccc5C(=O)O)o4)c(=O)n32)c1C	28	9	54*	5
Cc1cc(C)c2oc(-c3cccc(NC(=O)COc4ccc(Cl)cc4C)c3C)nc2c1	0	/	/	/
CCN1/C(=C/C=C/c2oc3ccc(-c4ccccc4)cc3[n+]2CC)Oc2ccc(-c3ccccc3)cc21	80*	-24	317*	-16
Cc1ccc(OCc2nc(C#N)c(NCCCn3ccnc3)o2)cc1	-1	-3	0	7
CCCNC(=O)Cn1c(SCc2ccccc2C)nc2ccncc21	-1	/	/	/
COc1cc(/C=C2\SC(=Nc3ccccc3)NC2=O)cc(Cl)c1O	77*	20	150*	-18
Cc1ccc(CC(NC(=O)c2ccccc2)C(=O)NCC(=O)O)cc1 (stereo not given)	0	35*	0	2
O=C(C[n+]1ccncc1)c1cccc2ccccc12	0	/	/	/
O=c1cc(O)c2c(=O)[nH]c(=O)n(-c3ccccc3)c2[nH]1	0	33*	1	-10
COc1ccccc1/C=C1\C=Cc2ccccc21	0	/	/	/

Screens as filed in PubChem BioAssay.
